Laboratory results reported in the supplement of paper PMC13380429.

Tested on: Vero E6 infected with SARS-CoV-2
Test: inhibition of SARS-CoV-2 cytopathic effect; higher = more antiviral protection, active = above 15
Conditions: 48 h

Measured: inhibition of SARS-CoV-2 cytopathic effect

CC[C@H](C)C(=O)O[C@H]1C[C@@H](C)C=C2C=C[C@H](C)[C@H](CC[C@@H]3C[C@@H](O)CC(=O)O3)[C@H]21 [lovastatin]
inactive: 1 nM -0.49% | 8.33 nM 4.16% | 100 nM 1.14% | 833.33 nM 1.16% | 10000 nM 0.82%

CN1CCC(OC(c2ccccc2)c2ccccc2)CC1 [diphenylpyraline]
inactive: 1 nM 0.97% | 8.33 nM 0% | 100 nM 0% | 833.33 nM 0.39% | 10000 nM -1.64%

CNc1ccc([N+](=O)[O-])cc1-n1cnc(-c2ccc(C(F)(F)F)cc2)c1
inactive: 1 nM 1.34% | 8.33 nM 1.42% | 100 nM 0.62% | 833.33 nM 1.02% | 10000 nM -0.19%

O=c1c2ccccc2[se]n1-c1ccccc1 [ebselen]
inactive: 1 nM 0.19% | 8.33 nM 3.3% | 100 nM 2.73% | 833.33 nM 3.17% | 10000 nM -3.01%

C[N+](C)(C)CC[N+]1(C)Cc2c(Cl)c(Cl)c(Cl)c(Cl)c2C1 [chlorisondamine-diiodide]
inactive: 1 nM 0.2% | 8.33 nM -3.86% | 100 nM -0.88% | 833.33 nM 1.41% | 10000 nM -1.63%

N[C@@H](Cc1ccc(Cl)cc1)C(=O)O (racemic) [fenclonine-(+/-)]
inactive: 1 nM 1.09% | 8.33 nM 0.73% | 100 nM 0.7% | 833.33 nM 4.29% | 10000 nM 3%

O=C(O)CCCN1C(=O)c2cccc3cccc(c23)C1=O [isodibut]
inactive: 1 nM -4.53% | 8.33 nM -1.77% | 100 nM -4.8% | 833.33 nM -0.3% | 10000 nM -2.2%

C=C1C(=O)O[C@@H]2[C@H]3C(C)=CC[C@@]34O[C@@]4(C)CC[C@@H]12 [arglabin]
inactive: 1 nM -2.02% | 8.33 nM 1.39% | 100 nM -0.31% | 833.33 nM -1.74%
active: 10000 nM 29.2%

c1ccc2nc(C3=NCCN3)cnc2c1
inactive: 1 nM 2.54% | 8.33 nM 1.85% | 100 nM 1.24% | 833.33 nM 4.82% | 10000 nM 2.03%

Clc1cccc2c1CN(C1=NCCN1)C2
inactive: 1 nM 1.97% | 8.33 nM 3.31% | 100 nM 3.22% | 833.33 nM 2.65% | 10000 nM -2.32%

N=C(NCCCCCCNC(=N)NC(=N)Nc1ccc(Cl)cc1)NC(=N)Nc1ccc(Cl)cc1 [chlorhexidine]
inactive: 1 nM 3.47% | 8.33 nM 4.11% | 100 nM 4.83% | 833.33 nM 2.74% | 10000 nM -3.2%

N[C@]1(C(=O)O)CC[C@@H](C(=O)O)C1
inactive: 1 nM 1.21% | 8.33 nM 2.87% | 100 nM 0.81% | 833.33 nM 1.58% | 10000 nM 1.7%

Cc1cc(C)c(S(=O)(=O)n2cc(C)cc2C)c(C)c1
inactive: 1 nM -0.12% | 8.33 nM -0.02% | 100 nM 2.14% | 833.33 nM 0.3% | 10000 nM -1.17%

Cc1cccc(Oc2nc3c(C)cccn3c(=O)c2/C=C(\C#N)c2nc3ccccc3s2)c1
inactive: 1 nM -0.1% | 8.33 nM 1.16% | 100 nM 0.8% | 833.33 nM 3.43% | 10000 nM 0.62%

Cc1nc2ccc(Oc3ccc(F)cc3)cc2c(=O)n1C[C@H]1CCCN(C(C)C)C1
inactive: 1 nM 0.11% | 8.33 nM 0.49% | 100 nM 1.67% | 833.33 nM 0.07% | 10000 nM -5.71%

O=C1c2ccccc2S(=O)(=O)N1CCCCN1CCN(c2ncccn2)CC1 [ipsapirone]
inactive: 1 nM 4.62% | 8.33 nM 2.92% | 100 nM -3.31% | 833.33 nM 1.74% | 10000 nM 0.15%

Cc1ccc(-c2ncc[nH]2)cc1NC(=O)c1ccc(OCc2ccccn2)cc1
inactive: 1 nM -1.02% | 8.33 nM -0.95% | 100 nM -2.09% | 833.33 nM -4.18% | 10000 nM -4.54%

CN(C)CCCCSC(=N)N
inactive: 1 nM -2.5% | 8.33 nM -3.4% | 100 nM -2.41% | 833.33 nM 1.23% | 10000 nM 2.12%

COc1ncc(-c2ccc3c(Nc4cc(Oc5cc(F)cc(F)c5)cc(C(=O)O)c4)c(S(=O)(=O)NC4CC4)cnc3c2)c(OC)n1
inactive: 1 nM 0.82% | 8.33 nM 2.2% | 100 nM 0.69% | 833.33 nM 2.71% | 10000 nM 1.3%
